According to PubChem BioAssay (NCATS):
“And” between values parts separate entries of the source, which are not always exact repeats. Equal values may be shown once. Records with an inconclusive call do not appear. The source holds several records for some structures; these can differ, active in one and inactive in another. The source made the active and inactive calls. Calls follow the shape of the dose curve; as a rule, active = well fitted curve in the direction sought with a large enough effect; inconclusive = small, poorly fitted or top-dose-only effect, or another doubt; inactive = no such curve, though single readings can be large; an effect the other way counts as inactive or inconclusive.

What was measured:
[1] = biological target: Glutathione peroxidase 1 (Homo sapiens) (UniProt P07203); assay: Primary qHTS Assay for Inhibitors of Recombinant Selenoprotein Glutathione Peroxidase 1 (GPX1) (AID 1845191); also: nearly all actives have a fitted effect of over 65% in size
Outline: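 GR-coupled readout: NADPH consumption tracked by fluorescence, ex 340/em 450 nm, at t=0 and after 15 min at RT. Final mix 10 nM GPX1, 1 mM GSH, 0.5 mM CHP, 0.5 mM NADPH, 100 nM GR, 0.01% BSA, following 30 min enzyme–compound preincubation.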

[2] = biological target: Phospholipid hydroperoxide glutathione peroxidase GPX4 (Homo sapiens) (UniProt P36969); assay: Primary qHTS Assay for Inhibitors of Recombinant Selenoprotein Glutathione Peroxidase 4 (GPX4) (AID 1845192); also: nearly all actives have a fitted effect of over 65% in size; also: potency is read from the fitted curve at half-maximal effect
Outline: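 Steps: GPX4 plus compound, 30 min RT; add GR/GSH/NADPH master mix; start with cumene hydroperoxide; read 340/450 nm fluorescence at 0 and 15 min. Finals were 200 nM GPX4, 1 mM GSH, 0.5 mM CHP, 0.5 mM NADPH, 100 nM GR.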

[3] = Quantitative High-Throughput drug screen in 47 multiple myeloma cell lines against the NCATS MIPE library collection: AMO1_DSMZ cell viability assay (AID 1918927; also: nearly all actives have a fitted effect of over 30% in size; also: potency is read from the fitted curve at half-maximal effect)
Outline: (§1)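 CellTiter-Glo ATP luminescence gave viability after 48 h compound treatment at 37C of 500 multiple myeloma cells per well. Normalisation used DMSO-only wells as 100% and media-only wells as 0% viability; primary qHTS of approved and investigational drugs.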

[4] = Quantitative High-Throughput drug screen in 47 multiple myeloma cell lines against the NCATS MIPE library collection: ARD_JJKsccE7 cell viability assay (AID 1918929; also: potency is read from the fitted curve at half-maximal effect)
Outline: as §1

[5] = Quantitative High-Throughput drug screen in 47 multiple myeloma cell lines against the NCATS MIPE library collection: Karpas620_DSMZ cell viability assay (AID 1918959); also: nearly all actives have a fitted effect of over 30% in size
Outline: (§2)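 We plated 500 myeloma cells per well, pinned in MIPE 4.0 compounds, and incubated for 48 hours at 37C. ATP was then quantified with CellTiter-Glo, with DMSO and media-only wells defining 100% and 0%.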

[6] = Quantitative High-Throughput drug screen in 47 multiple myeloma cell lines against the NCATS MIPE library collection: KMM1_JCRB cell viability assay (AID 1918960); also: nearly all actives have a fitted effect of over 30% in size; also: potency is read from the fitted curve at half-maximal effect
Outline: (§3)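 CellTiter-Glo luminescence after 48 h exposure gives viability, scaled between DMSO-only (100%) and media-only (0%) controls. Library compounds are pinned onto 500 myeloma cells per well, incubated at 37C with 5% CO2.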

[7] = Quantitative High-Throughput drug screen in 47 multiple myeloma cell lines against the NCATS MIPE library collection: JIM1_ECACC cell viability assay (AID 1918964)
Outline: as §1

[8] = Quantitative High-Throughput drug screen in 47 multiple myeloma cell lines against the NCATS MIPE library collection: FR4_PLB cell viability assay (AID 1918924; also: nearly all actives have a fitted effect of over 35% in size; also: potency is read from the fitted curve at half-maximal effect)
Outline: as §2

[9] = Quantitative High-Throughput drug screen in 47 multiple myeloma cell lines against the NCATS MIPE library collection: Delta47_JCRB cell viability assay (AID 1918925; also: nearly all actives have a fitted effect of over 45% in size; also: potency is read from the fitted curve at half-maximal effect)
Outline: as §1

[10] = Quantitative High-Throughput drug screen in 47 multiple myeloma cell lines against the NCATS MIPE library collection: ARP1_JJKsccF8 cell viability assay (AID 1918928; also: nearly all actives have a fitted effect of over 40% in size; also: potency is read from the fitted curve at half-maximal effect)
Outline: as §3

[11] = Quantitative High-Throughput drug screen in 47 multiple myeloma cell lines against the NCATS MIPE library collection: Karpas417_ECACC cell viability assay (AID 1918961); also: potency is read from the fitted curve at half-maximal effect
Outline: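 Viability readout: CellTiter-Glo luminescence following 5 min room-temperature incubation with reagent. Prior exposure: 48 h, 37C, humidified 5% CO2, 500 cells per well.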

[12] = Quantitative High-Throughput drug screen in 47 multiple myeloma cell lines against the NCATS MIPE library collection: KHM11_PLB cell viability assay (AID 1918962); also: nearly all actives have a fitted effect of over 35% in size; also: potency is read from the fitted curve at half-maximal effect
Outline: as §2

[13] = biological target: Luciferin 4-monooxygenase (Photinus pyralis) (UniProt P08659); assay: Primary firefly luciferase (FLuc) qHTS assay for identification of artifact compounds. (AID 1845220); conditions: outcome: dose series up to 54.1 µM unless noted; also: series mostly up to about 54 µM; nearly all actives have a fitted effect of over 60% in size
Outline: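 D-luciferin and ATP (10 uM each, final) in Tris acetate buffer pH 7.6 were incubated with compounds for 15 min at room temperature. The reaction was started with 10 nM Photinus pyralis luciferase and luminescence read after 5 min. Percent inhibition was fitted to a 4-parameter Hill equation.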

[14] = Primary fluorescence-based thiol-reactive (MSTI) qHTS assay for identification of artifact compounds. (AID 1845221);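 also: series mostly up to about 54 µM; thiol-reactive compounds lower the probe fluorescence signal; nearly all actives have a fitted effect of over 65% in size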
Outline: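 A multi-concentration qHTS design tested compounds against 4 uM MSTI, pH 7.4 phosphate-buffered saline. Plates were protected from light for 1 h at room temperature before imaging fluorescence.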

[15] = tested on: Nanoluciferase (engineered Oplophorus gracilirostris luciferase); assay: Primary Nanoluciferase (NLuc) qHTS assay for identification of artifact compounds. (AID 1845222); also: series mostly up to about 54 µM
Outline: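 Diluted conditioned medium from NLuc-expressing S16 cells treated with compounds for 15 min at room temperature, then Nano-Glo substrate added; luminescence read after 5 min. Percent inhibition versus no-enzyme and DMSO controls fitted to 4-parameter Hill equation.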

Measured: Potency

Sequence of Glutathione peroxidase 1 (Homo sapiens) (P07203 whole entry, looked up): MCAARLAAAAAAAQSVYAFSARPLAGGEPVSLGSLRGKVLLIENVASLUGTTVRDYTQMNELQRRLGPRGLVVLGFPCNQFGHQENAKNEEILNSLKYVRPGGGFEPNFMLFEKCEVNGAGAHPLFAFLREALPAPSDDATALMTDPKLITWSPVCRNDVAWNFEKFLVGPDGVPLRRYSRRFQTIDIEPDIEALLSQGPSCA
Sequence of Phospholipid hydroperoxide glutathione peroxidase GPX4 (Homo sapiens) (P36969 whole entry, looked up): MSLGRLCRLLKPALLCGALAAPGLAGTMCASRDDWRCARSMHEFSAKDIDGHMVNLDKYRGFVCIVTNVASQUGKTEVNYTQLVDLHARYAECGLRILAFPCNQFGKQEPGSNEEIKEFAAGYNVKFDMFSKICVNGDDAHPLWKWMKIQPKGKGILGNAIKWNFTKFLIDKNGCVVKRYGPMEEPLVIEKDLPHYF

CCOP(=S)(OCC)Oc1ccc2c(C)c(Cl)c(=O)oc2c1
inactive: [1] | [2]

O=C(O)CCCc1ccc(N(CCCl)CCCl)cc1
inactive: [1] | [2] | [3] | [4] | [5] | [6]

C[C@]12CC[C@H]3[C@@H](CCC4=CC(=O)CC[C@@H]43)[C@@H]1CC[C@@H]2OC(=O)CCc1ccco1
inactive: [1] | [2]

COP(=S)(OC)Oc1ccc(S(=O)(=O)N(C)C)cc1
inactive: [1] | [2]

COP(=S)(OC)SCN1C(=O)c2ccccc2C1=O
inactive: [2]

C[C@]12CCC(=O)C=C1CC[C@@H]1[C@H]3CC[C@](C)(O)[C@@]3(C)CC[C@@H]12
active: [6] 10800 nM
inactive: [7]

C[N+]1(CCF)[C@@H]2CC[C@H]1CC(OC(=O)C(O)(c1ccccc1)c1ccccc1)C2 (stereo partly specified)
inactive: [1] | [2]

C[C@](O)(CS(=O)(=O)c1ccc(F)cc1)C(=O)Nc1ccc(C#N)c(C(F)(F)F)c1
inactive: [1] | [2]
active: [8] 14800 nM | [9] 372 nM | [3] 662 nM | [10] 18700 nM | [4] 1050 nM | [6] 8330 nM | [11] 935 nM | [12] 833 nM

C[C@]12CCC(=O)C=C1CC[C@@H]1[C@@H]2CC[C@]2(C)C(=O)CC[C@@H]12
inactive: [1] | [2]

C[C@]12CC[C@@H]3c4ccc(OC(=O)N(CCCl)CCCl)cc4CC[C@H]3[C@@H]1CC[C@@H]2OP(=O)(O)O
inactive and 12.6 µM (active): [2]
not listed: [8] | [11] | [12]
inactive: all other assays above

CC(C)NC(C)C
inactive: [1] | [2]

O=[N+]([O-])O[C@H]1CO[C@H]2[C@@H]1OC[C@H]2O[N+](=O)[O-]
inactive: [1] | [2]

CN1C(=O)COc2c(C(=O)NC3CN4CCC3CC4)cc(Cl)cc21 (stereo unspecified)
inactive: [1] | [2] | [8] | [9] | [5] | [6] | [12]

CCc1cc2c(s1)-n1c(C)nnc1CN=C2c1ccccc1Cl
inactive: [1] | [2]

C[C@]12CC[C@H]3[C@@H](CC[C@@]45O[C@H]4C(O)=C(C#N)C[C@]35C)[C@H]1CC[C@H]2O
inactive: [1] | [2] | [3] | [10] | [5] | [6] | [11] | [7]

COP(=S)(OC)Oc1ccc(SC)c(C)c1
inactive: [1] | [2]

COC1CC(=C(c2cccs2)c2cccs2)C[N+](C)(C)C1 (stereo unspecified)
inactive: [1] | [2]

COc1cc(OC)c(OC)cc1C=O
inactive: [8] | [9] | [3] | [10] | [4] | [5] | [6] | [7]

CNC(C)(C)Cc1ccccc1
inactive: [1] | [2]
